High-throughput results from PubChem BioAssay.
Only a selection was taken, and hits are over-represented in it overall.
AmpC inh detg – inhibitors of E. coli AmpC beta-lactamase with detergent | AmpC hydrolysis of nitrocefin, absorbance 480 nm, 0.01% Triton | Potency, µM (highest dose often 114 µM), for inactives: top-dose activity change, negative = inhibition, most hits filed as inhibitors | 370,000 tested, 0.041% active | P00811 | AID 485294;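 also: potency is read from the fitted curve at half-maximal effect; 0% = no-compound wells and -100% = no-enzyme wells; nearly all actives have a fitted effect of over 25% in size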
Target sequence (P00811 whole entry, looked up): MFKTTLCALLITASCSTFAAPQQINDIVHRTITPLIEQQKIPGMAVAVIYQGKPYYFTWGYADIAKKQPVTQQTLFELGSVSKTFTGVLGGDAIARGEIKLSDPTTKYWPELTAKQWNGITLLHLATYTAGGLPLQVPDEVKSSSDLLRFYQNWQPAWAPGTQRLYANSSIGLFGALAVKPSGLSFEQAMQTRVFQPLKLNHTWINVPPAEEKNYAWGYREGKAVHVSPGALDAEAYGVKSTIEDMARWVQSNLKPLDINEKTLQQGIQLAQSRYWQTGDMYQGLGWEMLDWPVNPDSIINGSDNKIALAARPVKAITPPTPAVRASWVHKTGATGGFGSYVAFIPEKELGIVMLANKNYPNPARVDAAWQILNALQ
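20 mM phosphate pH 7.0 + 0.01% (detergent screen) or 0.0001% Triton X-100; 5.3 nM AmpC reagent; cpd preinc 15 min RT; nitrocefin (800 uM stock) to start; A480 q20 s × 4 min; Activity was normalised to no-enzyme and no-compound control wells.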
Cycloheximide cs – affects cycloheximide protein synthesis inhibition readout, counter-screen; cell reporter, cycloheximide protein synthesis inhibition counterscreen; max response, %; 300,000 tested, 12% active; in the data active = max response mostly above about 13%, no sharp cut-off; inactive = mostly below about 14%; also: read at 38.3 µM for the half of the compounds with a filed dose; 0% is about no effect
Shiga toxin inh – inhibitors of Shiga toxin in Vero cells; Vero cells, Shiga toxin protein synthesis inhibition reporter; inhibition, % at 38.7 µM; 290,000 tested, 9.2% active; AID 2315; in the data active = inhibition mostly above about 28%, no sharp cut-off; inactive = mostly below about 43%; also: 0% is about no effect
AmpC no deterg – inhibitors of E. coli AmpC beta-lactamase without detergent; P00811; Potency, µM (series often up to 57.1 µM), for inactives: top-dose activity change, negative = inhibition, actives largely listed as inhibitors; 330,000 tested, 0.52% active; AID 485341; AmpC nitrocefin hydrolysis, absorbance 480 nm, 0.0001% Triton;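 also: potency is read from the fitted curve at half-maximal effect; plate controls were no compound for no effect and no enzyme for full effect; nearly all actives have a fitted effect of over 20% in size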
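20 mM phosphate pH 7.0 + 0.01% (detergent screen) or 0.0001% Triton X-100; 5.3 nM AmpC reagent; cpd preinc 15 min RT; nitrocefin (800 uM stock) to start; A480 q20 s × 4 min; Activity was normalised to no-enzyme and no-compound control wells.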
NS1 inh – inhibitors of influenza NS1 protein function; Potency, µM (titrated, usually from 46.1 µM), for inactives: at the top dose activity, positive = more growth; 270,000 tested, 0.4% active; AID 2326; calls by dose curve; also: potency is read from the fitted curve at half-maximal effect; actives are rising curves; nearly all actives have a fitted effect of over 50% in size
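Growth recovery, yeast-based: influenza A NS1 expressed in S. cerevisiae causes slow growth, and suppressors are detected by OD600. The parent strain without NS1 is used as positive control.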
* = called active by the depositor; ? = inconclusive; . = no result given; [ ] = dose if it differs, or a comment. Unless noted, calls follow the shape of the dose curve; as a rule, active = well fitted curve in the direction sought with a large enough effect; inconclusive = small, poorly fitted or top-dose-only effect, or another doubt; inactive = no such curve, though single readings can be large; an effect the other way counts as inactive or inconclusive.

SMILES | AmpC inh detg | Cycloheximide cs | Shiga toxin inh | AmpC no deterg | NS1 inh
Cc1[nH][nH]c(=O)c1N=Nc1ccccc1Cl | -1.2% | 22.1* | 55.9* | -3.4% | -4.5%
COCCCNC(=O)/C=C/c1ccc(Cl)cc1 | 2.0% | 21.2* | 50.1* | -2.5% | -67.8%
COC(=O)c1cc(NC(=O)c2ccc(C)cc2)c(=O)oc1C | 3.1% | 24.8* | 42.7 | -22.7% | -0.3%
Cc1ccc(N2CCN(S(=O)(=O)c3c(C)[nH]c(=O)[nH]c3=O)CC2C)cc1 (stereo not drawn) | 0.7% | . | . | . | .
Cc1cccc(NC(=O)/C(C#N)=C/c2ccccc2Cl)n1 | -8.3% | 10.0 | 41.5 | -20.5% | 6.3%
CCOc1ccccc1OCCn1ncc2ccc(OC)c(OC)c2c1=O | ? | 18.1* | 26.8 | 26.7% | -9.2%
COc1ccccc1N1CCN(C(=O)C(CCSC)NS(=O)(=O)c2ccc3c(c2)oc(=O)n3C)CC1 (stereo not drawn) | 2.1% | . | . | . | .
COc1cccc(C(=O)N(C)c2nnc(-c3ccncc3)s2)c1 | -6.7% | 5.9 | 13.8 | -25.4% | -0.4%
COc1ccccc1-c1ccc(SCc2cccc(F)c2)nn1 | -7.0% | 30.0* | 66.4* | -10.6% | -44.6%
O=C(O)C1CCCCC1C(=O)NCc1ccc2c(c1)OCO2 (stereo not drawn) | -2.6% | 0.4 | -8.3 | -5.9% | 1.5%
Cc1c(NC(=O)CN2CCN(c3ccc(O)cc3)CC2)c(=O)n(-c2ccccc2)n1C | ? | -1.4 | -12.7 | 0.0% | .
O=C(CCc1ccccc1)Nc1ccc2ccccc2n1 | -0.4% | 46.7* | 103.8* | -20.9% | -34.3%
Cc1ccc2nc(NCCc3ccc(Cl)cc3)c3nncn3c2c1 | -12.3% | -0.6 | 6.0 | -19.1% | -4.5%
CCOc1ccc(Nc2n[nH]c(=S)s2)cc1 | -8.8% | 12.1 | 42.7 | -20.4% | 6.5%
CCCCNc1c(CN)cnc2cc(Cl)ccc12 | . | . | . | . | -5.9%
Cc1ccc(/C=N/NC(=O)Nc2ccccc2)o1 | ? | 53.8* | 99.9* | -20.9% | -10.4%
COc1ccccc1-c1ccc(SCC(=O)NCCc2ccccc2)nn1 | ? | -1.8 | 17.7 | -20.2% | .
CN(C)S(=O)(=O)Oc1ccsc1C(=O)Nc1ccccc1Cl | -0.2% | -2.3 | 14.0 | -16.8% | -9.6%
Nn1c(SCc2ccc(Br)cc2)nnc1-c1ccccn1 | -0.1% | -2.5 | -6.4 | -1.6% | 5.1%
O=C(Cn1cc([N+](=O)[O-])cn1)N1CCCc2ccccc21 | 4.1% | 28.3 | 52.6* | -14.0% | .
Cc1ccn2c(=O)nc(SCC(=O)c3ccc(Cl)cc3)nc2c1 | -4.7% | . | . | -13.7% | .
CN(CC(=O)Nc1ccccc1Br)C(=O)CCc1ccccc1 | ? | -2.6 | -12.5 | -14.6% | -4.0%
CN(C)c1ccc(/C=C/C(=O)c2cccnc2)cc1 | 5.6% | 41.7* | 72.0* | -9.7% | -32.5%
CCc1ccc2oc(-c3cc(N)ccc3O)nc2c1 | -0.4% | 18.5* | 15.1 | ? | ?
O=C(c1cc2cc(Cl)ccc2[nH]1)N1CCC2(CC1)OCCO2 | -3.1% | 28.2* | 30.3* | 118.8% | -17.4%
SMILES | AmpC inh detg | Cycloheximide cs | Shiga toxin inh | AmpC no deterg | NS1 inh
CC1CCN(S(=O)(=O)c2ccc3[nH]ccc3c2)CC1 | -5.9% | . | . | . | .
O=C(Nc1ccccc1)c1cccc(S(=O)(=O)N2CCCCC2)c1 | -0.6% | 18.7 | 10.6 | -15.2% | -4.4%
Cc1cc2nc(-c3cccc(NC(=O)c4ccc(Br)o4)c3C)oc2cc1C | 0.1% | 24.1* | 30.1 | -23.8% | 7.5%
COC(=O)c1sc2nc3c(cc2c1N)COC(C)(C)C3 | 6.5% | 79.8* | 198.3* | -5.8% | -12.1%
Cn1cccc1/C=N/NC(=O)c1cccnc1 | ? | 17.8 | 30.2 | -10.2% | 10.4%
O=C(C1CCC1)N1CCN(c2ccc(Cl)cc2)CC1 | -10.4% | 12.5* | 14.2 | 8.4% | -16.6%
Cc1ccc(NC(=O)CSc2cc(=O)n(C)c3ccc(Cl)cc23)c(Br)c1 | -1.5% | . | . | . | .
O=C(Nc1cc2nn(-c3ccccc3)nc2cc1Cl)c1ccco1 | -10.7% | 20.6* | 47.4* | -16.1% | 3.6%
Cn1nnnc1SCC(=O)Nc1ccc2c(c1)OCO2 | -3.5% | 26.2* | 114.4* | -16.4% | 2.7%
Cc1ccc(NC(=O)C2CCCN2S(=O)(=O)c2ccc(F)cc2)c(C)c1 (stereo not drawn) | ? | -3.2 | -5.7 | -3.5% | -10.8%
CCOc1ccc(CN(C)CC(=O)NCc2ccccc2Cl)cc1 | -5.1% | 12.0 | 36.1* | -22.9%[11.4 µM] | .
CC(=O)Nc1nc(-c2ccc([N+](=O)[O-])cc2)cs1 | 3.7% | 9.4 | 53.8 | -15.0% | .
